# Test results as given in PubChem BioAssay AID1345085 (National Center for Advancing Translational Sciences (NCATS), 2018).
# Records with an inconclusive call do not appear. Active and inactive are the calls of the source. Calls follow the shape of the dose curve; as a rule, active = well fitted cell-killing curve with a large enough effect; inconclusive = small, poorly fitted or top-dose-only effect, or effect the other way; inactive = no such curve, though single readings can be large or run the other way.
# System: JEG-3
# Assay: Confirmatory qHTS for gynecologic anti-cancer compounds from libraries of approved drugs and bioactive compounds; also: nearly all actives have a fitted effect of over 55% in size
# Details: gynecologic cancer cell panel viability, ATPlite luminescence, 48 h; series mostly up to 57.6 µM; activity change, negative = viability loss: at the top concentration
# In short: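 Cells (1,000/well) plated 16 h, then exposed 48 h at 37 °C to 11 concentrations (1:3) from 57.5 uM to 0.977 nM. Viability by ATPlite luminescence after 15 min; IC50 derived, with HEK 293T used for selectivity index.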
# % is scaled to controls: 0 for no effect and ±100 for the full control effect; potency is read from the fitted curve at half-maximal effect.
Compound,"activity change, negative = viability loss",Potency
COc1ccccc1N1CCN(CC(O)COc2cccc3ccccc23)CC1 (stereo not drawn),-19.4% (inactive),–
COc1cc2c(Oc3ccc(-c4cnc(Nc5ccc(F)cc5)n(C)c4=O)cc3F)ccnc2cc1OCCCN1CCOCC1,1.07% (inactive),–
Cc1cnc(Nc2ccc(F)cc2Cl)nc1-c1c[nH]c(C(=O)NC(CO)c2cccc(Cl)c2)c1 (stereo not drawn),-27.8% (inactive),–
Cc1cc(Nc2nc(N[C@@H](C)c3ncc(F)cn3)ncc2Cl)n[nH]1,4.7% (inactive),–
CCN(CC)CCCC(C)Nc1ccnc2cc(Cl)ccc12 (stereo not drawn),8.84% [at 19.5 µM] (inactive),–
O=C(O)C1(Cc2cccc(Nc3nccs3)n2)CCC(Oc2cccc(Cl)c2F)CC1 (stereo not drawn),-16.2% (inactive),–
CN(C)CC/C=C1\c2ccccc2COc2ccccc21,-6.65% (inactive),–
C=CC(=O)Nc1cccc(Oc2nc(Nc3ccc(N4CCN(C)CC4)cc3)ncc2Cl)c1,–,24.3 µM (active)
COCCOc1ccc2c(c1)ncn2-c1ccc2cccc(N3CCC(N)CC3)c2n1,–,10.9 µM (active)
CCOc1cc2ncc(C#N)c(Nc3ccc(F)c(Cl)c3)c2cc1NC(=O)/C=C/CN(C)C,–,30.6 µM (active)
O=C1N(c2ccccc2)c2ccccc2C1(Cc1ccncc1)Cc1ccncc1,27.1% (inactive),–
Nc1ccc(C(=O)Nc2cccc(-c3nc(N4CCOCC4)c4oc5ncccc5c4n3)c2)cn1,–,5.44 µM (active)
CCCCN(CCCC)CC(O)c1cc(Cl)cc2c1-c1ccc(Cl)cc1/C2=C/c1ccc(Cl)cc1 (stereo not drawn),10.7% (inactive),–
CC(=O)O[C@H]1C(=O)[C@@]2(C)[C@H]([C@H](OC(=O)c3ccccc3)[C@]3(O)C[C@H](OC(=O)[C@H](O)[C@@H](NC(=O)c4ccccc4)c4ccccc4)C(C)=C1C3(C)C)[C@]1(OC(C)=O)CO[C@@H]1C[C@@H]2O,–,0.0259 µM (active)
COc1ccc2c(c1)c(CC(=O)O)c(C)n2C(=O)c1ccc(Cl)cc1,-15.1% (inactive),–
O=c1c2ccccc2nc2n1CCc1c-2[nH]c2ccccc12,-3.72% (inactive),–
C[C@@H](Oc1cc(-c2cnn(C3CCNCC3)c2)cnc1N)c1c(Cl)ccc(F)c1Cl,–,21.7 µM (active)

Compound,"activity change, negative = viability loss",Potency
CCC1C(=O)N(C)c2cnc(Nc3ccc(C(=O)NC4CCC(N5CCN(CC6CC6)CC5)CC4)cc3OC)nc2N1C(C)C (stereo not drawn),–,0.0611 µM (active)
CCN(CC)CCCC(C)Nc1c2ccc(Cl)cc2nc2ccc(OC)cc12 (stereo not drawn),–,43.2 µM (active)
Cn1c(=O)c(-c2c(Cl)cccc2Cl)cc2cnc(Nc3cccc(C(=O)O)c3)nc21,-18.8% (inactive),–
Cn1cc(-c2[nH]c3cc(NC(=O)[C@H](N)C4CCCCC4)cc4c3c2C=NNC4=O)cn1,–,7.69 µM (active)
CC(=O)c1cnc2ccc(-c3cc(Cl)c(O)c(Cl)c3)nc2c1NC1CCC(CN(C)C)CC1 (stereo not drawn),–,0.627 µM (active)
CCCC(=O)O[C@]1(C(=O)CCl)[C@@H](C)C[C@H]2[C@@H]3CCC4=CC(=O)C=C[C@]4(C)[C@@]3(F)C(=O)C[C@@]21C,–,10.9 µM (active)
COc1ccc(CCC(=O)c2c(O)cc(O[C@@H]3O[C@H](CO)[C@@H](O)[C@H](O)[C@H]3O[C@@H]3O[C@@H](C)[C@H](O)[C@@H](O)[C@H]3O)cc2O)cc1O,8.82% (inactive),–
CS(=O)(=O)c1ccc(-c2cnc(N)c(C(=O)Nc3ccccc3)n2)cc1,-3.63% (inactive),–
Cc1[nH]c2ccccc2c1CCNCc1ccc(/C=C/C(=O)NO)cc1,–,0.193 µM (active)
CCCC(Nc1nc(-c2ccc(NC(=O)NCC)c(OC)c2)ncc1C)c1cccnc1 (stereo not drawn),–,0.153 µM (active)
O=c1cc(CN2CCOCC2)occ1OCCCCCSc1ccnc2cc(C(F)(F)F)ccc12,–,8.63 µM (active)
O=C(c1ccc(F)c(F)c1Nc1ccc(I)cc1F)N1CC(O)([C@@H]2CCCCN2)C1,–,24.3 µM (active)
NC(=O)Nc1cc(-c2cccc(F)c2)sc1C(=O)NC1CCCNC1 (stereo not drawn),–,1.22 µM (active)
COCCOc1nc(-c2ccc(Cl)c(Cl)c2)n(-c2ccc(NC(=O)CCl)cc2)n1,–,19.3 µM (active)
CNC1CCC(N(Cc2cccc(-c3ccncc3)c2)C(=O)c2sc3ccccc3c2Cl)CC1 (stereo not drawn),–,27.3 µM (active)
CCc1c2c(nc3ccc(O)cc13)-c1cc3c(c(=O)n1C2)COC(=O)[C@]3(O)CC,–,0.122 µM (active)
